In PubChem BioAssay AID540256 (National Center for Advancing Translational Sciences (NCATS), 2011):
Among all 300,000 compounds or so, about 3,700 (1.2%) were called active. Not shown: some 20% with an inconclusive outcome. For the sample, actives were picked, then their nearest neighbours and some compounds at random. Values without a mark were called inactive. The call rests on the fitted dose curve; tested in HEK293 cells.

Experiment: qHTS for Inhibitors of binding or entry into cells for Lassa Virus; further: nearly all actives have a fitted effect of over 50% in size
Conditions: Lassa virus pseudotype entry inhibition, cell reporter; series mostly up to 37.9 µM; activity change, negative = inhibition: at the top concentration
On the % scale 0 is the no-effect control and ±100 the full control effect; potency means the concentration at half of the fitted maximal effect.

SMILES	activity change, negative = inhibition	Potency
O=C(Cc1ccccc1)Nc1cccc(NC(=O)c2ccccc2)c1	-29.8%	–
Cc1ccc(NC(=O)CSc2nn3c(=O)c(C)nnc3s2)cc1Cl	13.1%	–
Cn1cc(S(=O)(=O)N2CCCCCC2)cc1C(=O)N1CCN(c2ccc(F)cc2)CC1	-19.6% [at 46.1 µM]	–
Cc1ccc2nc(CNC(=O)c3ccccc3)[nH]c2c1	8.7% [at 46.1 µM]	–
CC(CC(=O)N1CCN(c2ccccc2)CC1)S(=O)(=O)c1ccc2c(c1)NC(=O)CS2 (stereo not given)	-3.54% [at 46.1 µM]	–
O=C(NNC(=O)c1ccc(-c2ccccc2)cc1)Nc1ccccc1	11.5% [at 46.1 µM]	–
CCOc1ccc(-c2nnc(-c3ccco3)o2)cc1	–	5.8 µM (active)
O=C(CSC(=S)N1CCOCC1)c1cc(Br)cc(Br)c1O	4.47%	–
COc1ccc(/C=N/NC(=O)c2cc(-c3cccc(C)c3)nc3ccccc23)cc1O	–	7.08 µM (active)
NS(=O)(=O)c1ccc(CCNc2nc(C(F)(F)F)nc3ccccc23)cc1	-9.35%	–
O=C(COc1ccc(S(=O)(=O)N2CCOCC2)cc1Cl)N1CCOCC1	0.861%	–
CS(=O)(=O)c1ccc(-c2nnc(NC(=O)c3ccc4c(c3)OCCO4)o2)cc1	-1.29% [at 46.1 µM]	–
O=C(Nc1nc2ccc([N+](=O)[O-])cc2s1)c1ccc(S(=O)(=O)N2CCCc3ccccc32)cc1	–	12.6 µM (active)
COc1ccc2oc(C(=O)N(CC(C)C)C3CCS(=O)(=O)C3)c(C)c2c1 (stereo not given)	-9.26%	–
COc1cccc(Nc2ncccc2C(=O)O)c1	12.8%	–
O=C(NC(=S)Nc1ccc(Br)cc1F)C1CCCCC1	-27.3%	–
O=C(/C=C/c1ccccc1)N1CCN(Cc2cc(=O)n3nc(-c4ccccc4F)sc3n2)CC1	0.658% [at 46.1 µM]	–
O=C1CC(c2ccccc2)C(c2ccccc2)=NN1 (stereo not given)	1.55% [at 46.1 µM]	–
CCOc1ccc(C(=O)CCC(=O)NC2=NCCS2)cc1	2.25%	–
O=C(/C=C/c1cccc([N+](=O)[O-])c1)OCC(=O)N1CCOCC1	-4.28%	–
CN(CCc1ccccn1)C1CCCN(S(=O)(=O)c2ccccc2Cl)C1 (stereo not given)	-13.5% [at 46.1 µM]	–
Cc1ccc(-c2csc(NC(=O)Cc3cccs3)n2)cc1C	–	15.8 µM (active)
O=C(Nc1ccccc1F)c1ccc2c(c1)OCO2	-20.6% [at 46.1 µM]	–
O=C(c1cccs1)n1nc(NCc2ccccc2)nc1NCc1ccccc1	–	10 µM (active)
O=C(CSc1nnc(COc2ccc(Cl)cc2)n1Cc1ccco1)N1CCNC1=O	-12.1%	–

SMILES	activity change, negative = inhibition	Potency
C/C(CC(=O)Nc1ccc(Cl)cc1)=N\NC(=O)C(=O)NCCO	7.56%	–
COC(=O)Cc1c(-c2[nH]c3ccccc3c2CC(=O)OC)[nH]c2ccccc12	17.1%	–
O=C(NCCSCc1ccccc1)c1ccc(Cl)c(S(=O)(=O)N2CCOCC2)c1	2.76%	–
COc1ccc(N2CCN(S(=O)(=O)c3cc4c5c(c3)C(C)C(=O)N5CCC4)CC2)cc1 (stereo not given)	-23.8%	–
O=C(CCl)Nc1cccc(CP(=O)(c2ccccc2)c2ccccc2)c1	–	7.94 µM (active)
CC(C)Sc1nc(N)nc2c1ncn2C1OC(CO)C(O)C1O (stereo not given)	10.1% [at 46.1 µM]	–
O=C(COC(=O)C1CCCO1)Nc1nc(-c2ccc(F)cc2)cs1 (stereo not given)	-0.186% [at 46.1 µM]	–
CC(=NNC(=O)c1ccc2nc[nH]c2c1)c1ccc(Br)cc1	-8.19% [at 46.1 µM]	–
COc1ccc(C(=O)Nc2ccc(NC(=O)C(C)C)nc2)cc1	-17.8%	–
CC/C(C)=N/Nc1nc2sc3c(c2c(=O)[nH]1)CC(C)(C)OC3	–	5.01 µM (active)
COc1cc2c(cc1O)[C@H](Cc1ccc(Oc3cc(C[C@@H]4NCCc5cc(OC)c(O)cc54)ccc3O)cc1)NCC2	3.88%	–
S=C(NCC1COc2ccccc2O1)Nc1ccc(Br)cc1 (stereo not given)	3.35%	–
CC(C)[C@H]1COCCS(=O)(=O)N1Cc1ccccc1-c1cccc2c1sc1ccccc12	-3.69% [at 46.1 µM]	–
CN1CCN(CCCCOc2cccc3ccccc23)CC1	-3.92% [at 46.1 µM]	–
O=C(NCCCN1CCCC1=O)C(=O)NCC1OCCN1S(=O)(=O)c1ccc(Br)cc1 (stereo not given)	12.8%	–
CCc1cccc(CC)c1NC(=S)NCc1ccc2[nH]c(C)cc2c1	–	18.4 µM (active)
Cc1cc(C)c(C)c(S(=O)(=O)Nc2cccnc2)c1C	-11.1%	–
O=C(CC(=O)Nc1ccc(Cl)c(Cl)c1)N/N=C/c1ccc(O)cc1	-16.6%	–
Cn1cccc1C(=O)OCC(=O)c1ccc(Br)s1	22.3%	–
COc1ccc(C(=O)C(C)OC(=O)c2cccc(S(=O)(=O)Nc3c(C)n(C)n(-c4ccccc4)c3=O)c2)cc1 (stereo not given)	-2.92%	–
O=C(Nc1nnc(S(=O)(=O)N2CCCc3ccccc32)s1)c1cccc(F)c1	0.0572% [at 46.1 µM]	–
CC(=O)c1ccc(S(=O)(=O)NC2CC(=O)N(c3ccc4c(c3)OCCO4)C2)cc1 (stereo not given)	-2.24%	–
CCOC(=O)CN(Cc1ccc(OC)c(OC)c1)S(=O)(=O)c1ccc(OC)cc1	-21.2%	–
c1ccc2c(c1)[I+]c1ccccc1-2	–	0.259 µM (active)
Cc1cc(C)c2nc(SCCC#N)nc(C)c2c1	9.06%	–
